Compound activity deposited in PubChem by several laboratories.
An excerpt weighted towards active compounds, which were near 2.2% of everything screened.
Efflux pump inh: antifungal efflux pump inhibition, Nile Red retention; hit rate 0.44% among 330,000; S. cerevisiae Candida pump triplex; inhibition, % at 10 µM;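 active = plate passing quality check with inhibition over a set limit, or well fluorescence over plate mean plus 4 SD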;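 also: Nile Red retained in pooled yeast measured as flow cytometry median fluorescence; higher means more Nile Red kept so more efflux inhibition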
SKN-1 block: C. elegans SKN-1 inhibition. C. elegans VP596 Pgst-4::GFP/RFP ratio, acrylamide-induced, 24 h. inhibition, % at 21.8 µM. hit rate 0.49% among 360,000. AID 624304;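 active = interference check ratio from 0.5 to 1.5 plus GFP to RFP signal ratio inhibition reaching or exceeding a fixed threshold, cut at about 30% in these data, passing the limit was not always enough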
sPLA2-III inh: Blocks human group III sPLA2 activity | hit rate 0.56% among 370,000 | AID 743126 | QFRET BODIPY PC-A2 liposome hydrolysis, fluorescence | inhibition, % at 12.2 µM;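 active = inhibition above mean plus 3 SD of compounds lying within the high and low control bounds, cut at about 19% in these data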
Target sequence (Q9NZ20 whole entry, looked up): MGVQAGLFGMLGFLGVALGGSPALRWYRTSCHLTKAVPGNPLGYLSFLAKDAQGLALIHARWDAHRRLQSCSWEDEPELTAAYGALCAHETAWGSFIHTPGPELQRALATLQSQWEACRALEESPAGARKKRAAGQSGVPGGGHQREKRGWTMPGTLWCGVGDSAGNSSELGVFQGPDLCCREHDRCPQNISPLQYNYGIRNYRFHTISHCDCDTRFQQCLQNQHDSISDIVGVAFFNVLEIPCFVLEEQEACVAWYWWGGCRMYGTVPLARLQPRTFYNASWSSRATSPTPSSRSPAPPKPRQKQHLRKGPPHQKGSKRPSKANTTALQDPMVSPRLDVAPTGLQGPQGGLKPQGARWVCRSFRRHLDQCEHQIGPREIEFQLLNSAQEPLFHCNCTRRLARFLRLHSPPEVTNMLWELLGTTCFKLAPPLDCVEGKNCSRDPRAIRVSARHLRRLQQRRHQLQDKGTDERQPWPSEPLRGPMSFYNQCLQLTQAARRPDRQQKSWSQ
SUMO Mot1 rescue: blocks SUMOylation pathway, rescuing yeast Mot1-301 growth; S. cerevisiae Mot1-301 growth rescue, ATP luminescence, 38.5C; percent above DMSO median, 100 means doubled; AID 2716; hit rate 1% among 320,000; growth rescue, % at 18.8 µM;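 active = every valid replicate shows activation above 250% relative to neutral control wells; inactive = the rest, any valid replicate at or below 250%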
Numbers stand for hits; 0 = inactive; - = no result shown.

SMILES	Efflux pump inh	SKN-1 block	sPLA2-III inh	SUMO Mot1 rescue
COc1cc(CNC(C)(C)CO)cc(Br)c1OCc1ccc(Cl)cc1Cl	0	0	0	0
CCN(CC)c1ccc(/C=C/C(=O)C2C(=O)C=C(C)OC2=O)cc1 (centres undefined)	7.6	0	0	0
O=C(COC(=O)[C@@H]1CCCN1C(=O)c1cccs1)NCCc1ccccc1	0	36	0	0
CC(=O)C1=C(C)Nc2ncnn2C1c1cccc(O)c1 (centres undefined)	0	0	0	336
CCCCS(=O)(=O)N1C2=NC(C(=O)OCC)=C(C(=O)OCC)C3N(Cc4ccc(Br)cc4)c4ccccc4[C@]23C[C@H]1C(=O)OC (some centres undefined)	-	-	0	-
COc1ccc(C(=O)NN/C(=N/S(=O)(=O)c2ccc(C)cc2)c2ccccc2)cc1	0	37	0	0
CC(=O)OC[C@H]1O[C@@H](O[C@H]2C[C@]3(C)C(C[C@@H](O)C4C([C@]5(C)CC[C@@H](C(C)(C)O)O5)CC[C@]43C)[C@@]3(C)CC[C@H](O)C(C)(C)C23)[C@H](O[C@@H]2O[C@@H](C)[C@H](O)[C@@H](O)[C@H]2O)[C@@H](O)[C@@H]1O (some centres undefined)	0	0	0	0
CCOc1cc(CNc2ccc(O)cc2)ccc1OCc1ccc(Cl)cc1Cl	0	41	-	0
O=C(Nc1ccc(Oc2ccccc2)cc1)C1CCN(c2nnc(-n3cccc3)s2)CC1	-	-	0	-
Cc1cccc(-n2nc3c(c2NC(=O)C2CC2)CS(=O)(=O)C3)c1C	0	35	0	0
CCCN1CCCCC(NC(=O)c2ccc3ccccc3c2)C1=O (centres undefined)	-	-	0	-
Cc1ccc2nc(-c3ccc(NS(=O)(=O)c4c(C)n(C)c(=O)n(C)c4=O)cc3)sc2c1	0	0	0	323.5
CC(=O)c1ccc(OCc2cc(C(=O)N(C)Cc3ccccn3)no2)cc1	0	0	0	0
C#CCN(C[C@H]1[C@H](OC(=O)Nc2cccs2)[C@H](OC(=O)Nc2cccs2)CN(C(=O)OC(C)C)N1C(=O)OC(C)C)S(=O)(=O)c1ccc(C)cc1	-	-	0	-
S=C1NC2(CCCC2)N=C1c1ccccc1	0	0	0	490.1
CC(=O)N1CCC(O)(c2cccc(C(F)(F)F)c2)CC1	0	0	0	0
Cc1ccc(S(=O)(=O)N2CCOCC2)cc1NC(=O)CN(C)CC(=O)Nc1cccc(F)c1	-	0	0	-
COC(=O)c1ccc2c(c1)C(C)(C)C(/C=C/c1ccc(OC)c(OC)c1OC)=[N+]2C	0	46	0	0
CCOc1cc(C)c(S(=O)(=O)NCCCn2ccnc2)cc1C	0	0	0	0
NC(=S)N1N=C(c2ccccc2)CC1=O	-	0	0	-
O=[N+]([O-])c1ccc(Oc2ccc(F)cc2)c2ccncc12	0	36	0	0
COc1ccc(-c2nc(-c3ccc(Br)o3)no2)cc1	0	0	0	0
Cc1ccc(NC(=O)NCC2CC2(Cl)Cl)cc1 (centres undefined)	0	0	0	0
COC(=O)c1cc2c(c3c4cc(C)ccc4n(S(=O)(=O)c4ccc(OC)cc4)c13)C(=O)N(C)C2	-	-	0	-
CCn1nc(CCC(=O)O)c2ccccc2c1=O	0	41	0	0
SMILES	Efflux pump inh	SKN-1 block	sPLA2-III inh	SUMO Mot1 rescue
O=C(OCC(=O)N1N=C(c2ccc(Cl)cc2)CC1c1ccco1)c1ccccc1O (centres undefined)	0	38.5	0	0
COc1ccccc1CN(Cc1cc2c(C)ccc(C)c2[nH]c1=O)Cc1nnnn1Cc1ccco1	0	37	0	0
CCN1C(=O)/C(=C2\C=Cc3cc(C)ccc3N2CC)OC1=S	0	35	0	-
O=C(COc1ccc2c3c(c(=O)oc2c1)CCC3)NCC1CCC(C(=O)O)CC1 (centres undefined)	0	0	0	0
CCCS(=O)(=O)C(=C1NCCO1)S(=O)(=O)CCC	0	0	0	351
COc1cc2nc(C3CC3)n(NC(=O)c3ccc(F)cc3)c(=O)c2cc1OC	0	0	0	0
CC(C)(C)OC(=O)N[C@@H](Cc1ccccc1)c1nnc(S(=O)(=O)Cc2cccc(F)c2)o1	0	-	-	274.6
CCCCOc1ccc(N2CC(C(=O)NCCc3ccc(OC)c(OC)c3)CC2=O)cc1 (centres undefined)	0	0	0	909
O=C(CCc1nnc(CCCCc2ccccc2)o1)N1CCCC(O)C1 (centres undefined)	0	0	0	276
CCOc1cccc(CNc2ccc(O)cc2)c1OCc1ccc(Cl)cc1	0	0	0	0
COc1ccc(-c2nc(C#N)c(NCCCN(C)C)o2)cc1OC	0	0	0	306
Clc1ccc(Cc2nc(-c3cccnc3)no2)cc1	0	41	0	0
Cc1cc(C(=O)CSc2nnc(C3COc4ccccc4O3)n2C)c(C)n1-c1ccc(F)cc1 (centres undefined)	0	48	0	0
O=C(Nc1ccc(Cl)cc1)c1ccc(CN2CCc3ccccc3C2)cc1	0	0	19.7	0
CCC1(C)Cc2ccccc2-c2nc(NCCO)n(-c3ccccc3)c(=O)c21 (centres undefined)	0	0	0	0
CCOC(=O)C1=C(C)N(C[C@@H]2CC[C@@H](Cc3ccc(-c4ccccc4)cc3)O2)C(=O)NC1C1CC1 (some centres undefined)	0	0	0	-
COc1ccc(-c2cc(C(F)F)n3ncc(C(=O)N4CCCCC4)c3n2)cc1	0	0	0	-
O=C1CCc2cccc(O)c2N1	-	0	0	-
C/C(=N\Nc1ccc([N+](=O)[O-])cc1)c1ccc(C#N)cc1	0	0	0	0
CC(C)CN(C(=O)CCC(=O)OCC(=O)N(C)c1ccccc1)c1c(N)n(CC(C)C)c(=O)[nH]c1=O	0	0	0	515
CN(CC(=O)Nc1nc2ccccc2s1)S(=O)(=O)c1ccc(Cl)cc1	0	36.1	0	0
